Data on 36 compounds can be found in PubChem BioAssay (NCI).

The structures appear in SMILES notation. About 83,000 compounds went through this panel and 20% of them were active in at least one assay; those are over-represented in the sample as a whole.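 Single-concentration screen, 48 h exposure, 96-well plates. Endpoint: percent growth. Below 10 = active.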 Active and inactive are the calls of the source.

The assay has as its system KM12 colon. The assay is described as follows: NCI-60 one-dose screen, 48 h (100 = growth as untreated, 0 = no growth, -100 = all killed). Particulars: 10 µM unless noted.
Take `O=S(=O)(NCCNc1nccc(-n2cnc3ccccc32)n1)c1ccc(Br)cc1`: the growth was 85.4% (inactive).
On to `NS(=O)(=O)c1ccc(Nc2nc(N/N=C/c3ccccn3)nc(Nc3ccccc3)n2)cc1`, for which the growth is 4.15% (active).
With `NC(N)=Nc1ccc(Oc2cccc(Nc3ccc(Br)c(C(F)(F)F)c3)c2)cc1` the figure was -27.2% (active).
For the compound `O=c1[nH]c2ccccc2cc1CSc1ccccc1Nc1nccc(-c2ccc(Cl)cc2)n1`, the growth was 100% (inactive).
Turning to `COc1ccccc1C(=O)Nc1cccc2c1C(=O)C(=O)C=C2`, the growth is 99.3% (inactive).
On to `CCO/C=N/C1=C(C#N)C(c2ccc(F)cc2)c2sc3c(C)cccc3c2O1` (stereo unspecified), for which the growth was 8.6% (active).
For the compound `O=C(NNc1nc2cc(F)ccc2n2c(CN3CCCC3)ccc12)c1cnccn1`, the growth is 20.3% (inactive).
With `COc1cc(-c2nn(C(C)(C)C)cc2-c2ccnc(NCCCNS(=O)(=O)c3ccccc3)n2)ccc1Cl`, the growth was 86.5% (inactive).
In the case of `O=C(NCc1ncc[nH]1)c1ccc(-c2nc3ccc4[nH]ncc4c3c3c2CCCC3)cc1`, the growth is 4.99% (active).
Next, `O=C(NNc1nc2cc(F)ccc2n2c(CO)ccc12)c1cnccn1`: 22.2% (inactive); `O=[N+]([O-])c1cc(/C=N/Nc2nc(N/N=C/c3ccc(Cl)c([N+](=O)[O-])c3)nc(N3CCCCC3)n2)ccc1Cl`: 5.45% (active).
In the case of `COc1c(N2CC3CCCNC3C2)c(F)cc2c(=O)c(C(=O)N/N=C/c3ccccc3)cn(C3CC3)c12` (stereo unspecified), the growth is 101% (inactive).
On to `O=C(CNc1nc(-c2cccc([N+](=O)[O-])c2)cs1)Nc1cccc(Cl)c1`, for which the growth is 100% (inactive).
Regarding `O=S(=O)(NCCNc1nccc(-n2cnc3ccccc32)n1)c1ccc(C(F)(F)F)cc1`, the growth is 58.7% (inactive).
As to `CC(C)(C)c1ccc(C(=O)Nc2sc3c(c2C(N)=O)CC/C(=N\O)C3)cc1`, the growth is 6.97% (active).
For the compound `CC(=O)c1nnn(-c2c(C(=O)n3nc(C)cc3C)sc(=S)n2-c2ccccc2)c1C`, the growth was 104% (inactive).
Regarding `CNC(=O)c1c(NC(=O)c2ccccc2C(F)(F)F)sc2c1CCC(=O)C2`, the growth is 18.5% (inactive).
Next, `O=C(NNc1nc2cc(F)c(F)cc2n2cccc12)c1cnccn1`: 22.3% (inactive); `COc1cc(Nc2c(C#N)cnn3cc(-c4cnn(CC(C)(C)O)c4)cc23)ccc1Cl`: 19.1% (inactive).
With `CCCCCCCn1cc2c(N[C@H](C)c3ccccc3)ncnc2n1`, the growth was 100% (inactive).
Consider `O=C(Cn1cc(-c2ccccc2)nn1)Nc1nc(-c2ccc(Cl)cc2)cs1`, for which the growth was 108% (inactive).
`CCOC(=O)C(=O)CC(=O)N1C(=S)NC(=O)C1CC(C)C` (stereo unspecified): the growth was 98.8% (inactive).
Consider `O=C1Nc2ccccc2/C1=C/c1ccc(CO)n1-c1ccc(Cl)cc1`, for which the growth was 13.4% (inactive).
With `CCO/C=N/C1=C(C#N)C(c2ccc(OC)cc2)c2sc3c(CC)cccc3c2O1` (stereo unspecified) the figure was 18.9% (inactive); with `O=C1[C@@H]2Cc3c([nH]c4ccccc34)[C@H](c3c(Cl)cccc3Cl)N2C(=O)CN1C1CCN(CC2CCCCC2)CC1`, 68.7% (inactive).
Consider `Cc1nn(-c2ccccc2)c2ncnc(N/N=C/c3cccc(O)c3)c12`, for which the growth is 29.3% (inactive).
Regarding `CS(=O)(=O)Nc1cc(-c2ccc3ncc(C#N)c(NCc4cccc(F)c4)c3c2)cnc1Cl`, the growth is 6.28% (active).
As to `Cc1ccc(-n2cc(/C=C/C(=O)c3ccc(O)cc3)c(-c3ccc(S(C)(=O)=O)cc3)n2)cc1`, the growth is 38.3% (inactive).
Next, `CC1(C)NCCC[C@]2(C)[C@H]3C/C(=N\O)C4[C@@H]5C[C@@](C)(CO)CC[C@]5(C)CC[C@@]4(C)[C@]3(C)CC[C@@H]12` (stereo partly specified): 104% (inactive).
Turning to `C#CCNC1CCC(c2csc(C#C)n2)=C1C` (stereo unspecified), the growth is 19.1% (inactive).
Next, `NS(=O)(=O)c1ccc(Nc2nc(Nc3ccccc3)nc3nnc(SCC(=O)NC4CCCCC4)n23)cc1`: 102% (inactive).
For `O=C(CNc1nc(-c2cccc([N+](=O)[O-])c2)cs1)Nc1cccc([N+](=O)[O-])c1`, the growth is 4.12% (active).
Regarding `O=C(CSc1nc2ccccc2c(=O)n1-c1ccc(Cl)cc1)N/N=C/c1ccc(N2CCCCC2)cc1`, the growth was 96.4% (inactive).
Take `O=C(c1ccc(Cl)cc1)C1[C@H](c2ccc(Cl)cc2)[C@@H](c2ccccc2)NC12C(=O)Nc1ccccc12` (stereo partly specified): the growth was 30.7% (inactive).
Regarding `CC(=O)c1ccc(Nc2nc(SCC(C)C)nc(-c3ccc(F)cc3)c2C#N)cc1`, the growth was 104% (inactive).
`Fc1ccc(-c2cc3nc(C(Cl)Cl)nc(-c4ccc(F)cc4)n3n2)cc1`: the growth was -12.5% (active).
